GLD-1 TGE inh: GLD-1-TGE RNA interaction inhibition (C. elegans); inhibition, % at 5.96 µM; 320,000 compounds, 0.44% hits; Q17339; purified GLD-1 + fluorescein TGE RNA, fluorescence polarization;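 active means percent inhibition above a per-plate cutoff, the plate mean of test compounds plus 3 SD, cut at about 30% in these data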
Mcl1 Bid PPI: Mcl-1/Bid interaction inhibition; Q07820; AID 1021; inhibition, % at 21.7 µM; TR-FRET Mcl-1/Bid-Dy647 peptide binding, 1536-well; 220,000 compounds, 0.97% hits;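 active means compounds that cut the binding signal by more than half at the single screening dose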;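 further: His-tagged Mcl-1 with europium anti-His antibody binding Bid BH3 peptide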
Target sequence (Q07820 whole entry, looked up): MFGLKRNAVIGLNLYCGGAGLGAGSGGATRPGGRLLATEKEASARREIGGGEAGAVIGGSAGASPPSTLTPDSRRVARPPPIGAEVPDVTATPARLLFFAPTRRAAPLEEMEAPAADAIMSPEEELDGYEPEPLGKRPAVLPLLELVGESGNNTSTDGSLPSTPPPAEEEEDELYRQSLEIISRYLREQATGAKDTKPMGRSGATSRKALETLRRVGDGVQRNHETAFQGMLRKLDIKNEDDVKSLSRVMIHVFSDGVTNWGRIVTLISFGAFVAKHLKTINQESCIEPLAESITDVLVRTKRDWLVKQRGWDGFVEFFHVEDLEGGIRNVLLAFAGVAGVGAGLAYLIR
BCLXL inh: inhibitors of human Bcl-xL; Q07817; GST-Bcl-xL / FITC-Bim BH3 peptide fluorescence polarization; inhibition, % at 10.9 µM; 320,000 compounds, 0.7% hits; AID 2129;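 active means inhibition above the mean of all tested compounds plus 3 SD, cutoff set per campaign, cut at about 30% in these data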;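 further: inhibitors lower millipolarization by displacing the labeled peptide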
Target sequence (Q07817 whole entry, looked up): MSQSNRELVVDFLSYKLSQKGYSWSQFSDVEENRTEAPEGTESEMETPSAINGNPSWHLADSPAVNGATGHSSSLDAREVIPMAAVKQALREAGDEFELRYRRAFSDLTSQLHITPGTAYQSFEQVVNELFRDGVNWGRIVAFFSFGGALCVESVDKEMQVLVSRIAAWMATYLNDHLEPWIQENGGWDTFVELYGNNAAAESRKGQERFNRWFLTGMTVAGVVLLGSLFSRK
Mcl1-Noxa inh: Mcl-1/Noxa interaction inhibition; Q07820; TR-FRET Mcl-1/Noxa peptide binding, 2 h; inhibition, % at 21.7 µM; 220,000 compounds, 1.5% hits; AID 1022;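 active means compounds that cut the protein-peptide binding signal by more than 50% relative to plate controls in a single-dose test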;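 further: His-tagged Mcl-1 with rhodamine Noxa BH3 peptide and terbium anti-His antibody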
MCL1-BIM inh: MCL1-BIM-BH3 interaction inhibition (human). Q07820. GST-MCL1 / FITC-Bim-BH3 fluorescence polarization. inhibition, % at 10.9 µM. AID 2057. 320,000 compounds, 0.68% hits;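 active means inhibition above the mean inhibition of all tested compounds plus 3 SD, set per campaign, cut at about 40% in these data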;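 further: higher means more loss of mP so more displacement of Bim peptide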
Mcl-1 Bim block: human Bim-Mcl-1 interaction inhibition; Q07820; Bead-based flow cytometry, Bim peptide-Mcl-1 binding; inhibition, % at 10 µM; 190,000 compounds, 0.1% hits; AID 1009; in the data active means inhibition above about 40%
Numbers stand for hits; ! = repeats disagree. Most compounds without a hit are left out; they make up all but 2.3% or so of the library.

What do the screens show for `CC(C)Nc1nc2ccccc2c(=O)[nH]1`?
GLD-1 TGE inh: inactive; Mcl1 Bid PPI: inactive; BCLXL inh: inactive; Mcl1-Noxa inh: inactive; MCL1-BIM inh: inactive; Mcl-1 Bim block: inactive

How did O=C1/C(=C/C=C/c2ccco2)SC(=S)N1c1ccc(O)cc1 do in these assays?
GLD-1 TGE inh: inactive; Mcl1 Bid PPI: inactive; BCLXL inh: inactive; Mcl1-Noxa inh: 102; MCL1-BIM inh: inactive

How did COc1ccc(OC)c(NC(=S)N(CCc2c(C)[nH]c3ccc(C)cc23)Cc2cccs2)c1 do in these assays?
GLD-1 TGE inh: inactive; Mcl1 Bid PPI: 84.9; BCLXL inh: inactive; Mcl1-Noxa inh: inactive; MCL1-BIM inh: inactive; Mcl-1 Bim block: inactive

Results for CCOc1cc(/C=C/C(=O)OCC(=O)NCC2CCCO2)cc(Cl)c1OC (centres undefined) ?
GLD-1 TGE inh: inactive

How did CCN(CC)C(=O)c1c[nH]c2ccc(S(=O)(=O)Nc3cc(C)cc(C)c3)cc2c1=O do in these assays?
GLD-1 TGE inh: inactive; Mcl1 Bid PPI: 54.6; BCLXL inh: inactive; Mcl1-Noxa inh: inactive; MCL1-BIM inh: inactive; Mcl-1 Bim block: inactive

What do the screens show for `COc1ccc(OC)c(S(=O)(=O)N2CCC(C(=O)NCc3ccccn3)CC2)c1`?
GLD-1 TGE inh: inactive; BCLXL inh: inactive; MCL1-BIM inh: inactive

What do the screens show for `O=C(c1cccc(C(F)(F)F)c1)C1CCCN(C(=O)CN2CCOC2=O)C1` (centres undefined)?
GLD-1 TGE inh: inactive; BCLXL inh: inactive; MCL1-BIM inh: inactive

Results for S=c1[nH]nc(-c2cc(-c3ccccc3)n[nH]2)n1/N=C/C(Br)=C/c1ccccc1 ?
GLD-1 TGE inh: inactive; Mcl1 Bid PPI: inactive; BCLXL inh: inactive; Mcl1-Noxa inh: 75.8; MCL1-BIM inh: inactive

Results for Cc1cc(N2C(=O)C=CC2=O)c([N+](=O)[O-])cc1C ?
GLD-1 TGE inh: inactive; Mcl1 Bid PPI: 57; BCLXL inh: inactive; Mcl1-Noxa inh: inactive; MCL1-BIM inh: inactive; Mcl-1 Bim block: inactive

What do the screens show for `O=C(O)CC(SCc1ccc(C(=O)O)o1)C(=O)O` (centres undefined)?
GLD-1 TGE inh: inactive; Mcl1 Bid PPI: 53; BCLXL inh: inactive; Mcl1-Noxa inh: inactive; MCL1-BIM inh: inactive; Mcl-1 Bim block: inactive

How did Cc1ccc(-c2ccc(/C=N/N=C3/NC(=O)C(CC(=O)O)S3)o2)c([N+](=O)[O-])c1 (centres undefined) do in these assays?
GLD-1 TGE inh: inactive; Mcl1 Bid PPI: inactive; BCLXL inh: inactive; Mcl1-Noxa inh: inactive; MCL1-BIM inh: inactive; Mcl-1 Bim block: inactive

How did CS(=O)(=O)N1CCC(Oc2ccccc2C(=O)NC(C2CC2)C2CC2)CC1 do in these assays?
GLD-1 TGE inh: inactive; Mcl1 Bid PPI: inactive; BCLXL inh: inactive; Mcl1-Noxa inh: inactive; MCL1-BIM inh: inactive; Mcl-1 Bim block: inactive

Results for Cc1ccc(C(=O)OCC(=O)NNC(=O)c2ccccc2)c(O)c1 ?
GLD-1 TGE inh: inactive; BCLXL inh: inactive; MCL1-BIM inh: inactive

How did COc1ccc(OC)c(Nc2nc(-c3cccc([N+](=O)[O-])c3)nc3ccccc23)c1 do in these assays?
GLD-1 TGE inh: inactive; Mcl1 Bid PPI: 70; BCLXL inh: inactive; Mcl1-Noxa inh: inactive; MCL1-BIM inh: inactive; Mcl-1 Bim block: inactive

How did CCS(=O)(=O)C1=NN2C(=N)/C(=C\c3ccc(SCc4ccco4)o3)C(=O)N=C2S1 do in these assays?
Mcl1 Bid PPI: inactive; Mcl1-Noxa inh: 79.7; Mcl-1 Bim block: inactive

Results for CC(=O)c1cc(O)c2ccccc2c1O ?
GLD-1 TGE inh: inactive; Mcl1 Bid PPI: inactive; BCLXL inh: inactive; Mcl1-Noxa inh: 80; MCL1-BIM inh: inactive

What do the screens show for `FC(F)c1nc2ccccc2[nH]1`?
GLD-1 TGE inh: inactive; Mcl1 Bid PPI: inactive; BCLXL inh: inactive; Mcl1-Noxa inh: inactive; MCL1-BIM inh: inactive; Mcl-1 Bim block: inactive

Results for O=C(/C=C/c1ccc(Br)o1)NCc1ccccc1 ?
GLD-1 TGE inh: inactive; Mcl1 Bid PPI: inactive; BCLXL inh: inactive; Mcl1-Noxa inh: 72; MCL1-BIM inh: inactive; Mcl-1 Bim block: inactive

Results for Clc1cccc(Cl)c1CNc1ccc(N2CCCC2)cc1 ?
GLD-1 TGE inh: inactive; Mcl1 Bid PPI: inactive; BCLXL inh: inactive; Mcl1-Noxa inh: 67; MCL1-BIM inh: inactive; Mcl-1 Bim block: inactive

How did Cc1cc(C)c(C#N)c(Nc2cccc(C)c2C)n1 do in these assays?
GLD-1 TGE inh: inactive; BCLXL inh: inactive; MCL1-BIM inh: inactive

What do the screens show for `O=C(NCc1ccncc1)C(=O)NCC1OCCN1S(=O)(=O)c1ccc(F)cc1` (centres undefined)?
GLD-1 TGE inh: inactive; BCLXL inh: inactive; MCL1-BIM inh: inactive

How did COc1ccc(/C=C2/C(=O)N(Cc3ccccc3)N=C2C)cc1 do in these assays?
GLD-1 TGE inh: inactive; Mcl1 Bid PPI: inactive; BCLXL inh: inactive; Mcl1-Noxa inh: inactive; MCL1-BIM inh: inactive; Mcl-1 Bim block: inactive

How did COc1ccc(/C=N/Nc2ncc(-c3ccccc3)cn2)c(OC)c1 do in these assays?
GLD-1 TGE inh: inactive; Mcl1 Bid PPI: inactive; BCLXL inh: inactive; Mcl1-Noxa inh: 52; MCL1-BIM inh: inactive; Mcl-1 Bim block: inactive

What do the screens show for `Clc1cccc(Cl)c1CON/C=N/c1ncnc2sccc12`?
GLD-1 TGE inh: inactive; Mcl1 Bid PPI: 87; BCLXL inh: inactive; Mcl1-Noxa inh: inactive; MCL1-BIM inh: inactive; Mcl-1 Bim block: inactive

What do the screens show for `Cn1c(CNc2ccc(Cl)cc2)nc2ccccc21`?
GLD-1 TGE inh: inactive; Mcl1 Bid PPI: inactive; BCLXL inh: inactive; Mcl1-Noxa inh: inactive; MCL1-BIM inh: inactive; Mcl-1 Bim block: inactive

Results for Cc1ccc(NC(=O)CN(C)C(=O)C(C)OC(=O)c2ccccc2NCCO)cc1 (centres undefined) ?
GLD-1 TGE inh: inactive; BCLXL inh: inactive; MCL1-BIM inh: inactive

How did CCCC1c2ccc(C)n2CCN1C(=O)Nc1ccc(F)cc1 (centres undefined) do in these assays?
GLD-1 TGE inh: inactive; Mcl1 Bid PPI: inactive; BCLXL inh: 46; Mcl1-Noxa inh: inactive; MCL1-BIM inh: inactive; Mcl-1 Bim block: inactive

What do the screens show for `Cc1ccccc1NC(=O)c1c(C)[nH]c(=S)c(C#N)c1-c1ccc(Cl)cc1`?
GLD-1 TGE inh: inactive; Mcl1 Bid PPI: 71; BCLXL inh: inactive; Mcl1-Noxa inh: inactive; MCL1-BIM inh: inactive

Results for Cc1cccc(OCc2nc(C#N)c(NCc3ccc4c(c3)OCO4)o2)c1 ?
GLD-1 TGE inh: inactive; Mcl1 Bid PPI: 83; BCLXL inh: inactive; Mcl1-Noxa inh: inactive; MCL1-BIM inh: inactive; Mcl-1 Bim block: inactive

Results for O=c1[nH]c(Nc2ccccc2)cc2cc(Br)ccc12 ?
GLD-1 TGE inh: inactive; BCLXL inh: inactive; MCL1-BIM inh: inactive

What do the screens show for `COC(=O)CCc1c(COC(C)=O)[nH]c(C(=O)OCc2ccccc2)c1C`?
GLD-1 TGE inh: inactive; BCLXL inh: inactive; MCL1-BIM inh: inactive

Results for Fc1ccccc1NC(=S)N1CCN(Cc2ccc3c(c2)OCO3)CC1 ?
GLD-1 TGE inh: inactive; Mcl1 Bid PPI: 92.3; BCLXL inh: inactive; Mcl1-Noxa inh: inactive; MCL1-BIM inh: inactive; Mcl-1 Bim block: inactive

How did CC(C)OC(=O)c1c(N)n(CCCN2CCOCC2)c2nc3ccccc3nc12 do in these assays?
GLD-1 TGE inh: inactive; Mcl1 Bid PPI: inactive; BCLXL inh: inactive; Mcl1-Noxa inh: inactive; MCL1-BIM inh: inactive; Mcl-1 Bim block: inactive

Assay outcomes from PubChem.
